Assay outcomes: PubChem, National Center for Advancing Translational Sciences (NCATS)
Rows were chosen to be rich in hits. Some 3.2% of all compounds tested hit in one or more screens of this group.
IL-2 act: activates IL-2 in a cell-based reporter assay; IL-2 activation reporter assay, cell-based qHTS; stimulated with anti-CD3/CD4/CD28 beads; in transgenic mouse T cells; activation, % (series mostly up to about 46 µM); 360,000 compounds, 0.065% hits; AID 652025; in the data active = activation above about 50%; inconclusive = mostly about 30% to 49%; note: 0% is about no effect
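Unstimulated transgenic mouse T cells, 750 per well, received compound and, after 60 minutes, anti-CD3/anti-CD4 bead plus anti-CD28 stimulation. EGFP and DsRed were quantified after 18 hours.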
BRCA1 expr act: activators of BRCA1 expression. MCF7-BRCA1-FFLuc reporter, luminescence, 48 h; response scale: scaled: vehicle 0%, 10 µM genistein 100%. AID 624202. 380,000 compounds, 1.1% hits. Potency, µM (series often up to 46.1 µM), for inactives: top-dose activation, usual class: activators; note: potency is the fitted concentration of half-maximal effect; nearly all actives have a fitted effect of over 80% in size
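Compounds are tested at multiple concentrations on MCF7 BRCA1-luciferase reporter cells seeded at 2000 per well; after 48 h, a single luminescence end-point is taken and curves fitted to the normalized data.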
A549 tox-1: kills or reduces viability of A549 cells in Nrf2 counter-screen; A549 ARE-Fluc cells, CellTiter-Fluor viability, 18-24 h; Potency, µM (highest dose often 46 µM), without a hit: top-dose activity change, negative = cytotoxicity, usual class: inhibitors; AID 504648; 390,000 compounds, 0.16% hits; note: potency is the fitted concentration of half-maximal effect; % is set by controls: 0 for no effect and ±100 for the full control effect
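A549 ARE-Fluc cells in 5% FBS OPTI-MEM, 5000 cells/well, rested 2 h then exposed to compounds in concentration-response for 18-24 h at 37 °C. Viability by CellTiter-Fluor fluorescence (Ex 405/Em 525) after 30 min; luciferase luminescence (BugLite, 15 min, RT) read afterwards.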
Nrf2 activator: activators of Nrf2 (ARE) signaling | AREc32 ARE-luciferase reporter (MCF7-derived line), luminescence, 24 h | Potency, µM (titrated, usually from 46.1 µM), for the others: at the top dose activation, actives largely listed as activators | 410,000 compounds, 0.31% hits | AID 624171; note: potency is the fitted concentration of half-maximal effect; % of control where 0% means no effect; nearly all actives have a fitted effect of over 65% in size
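Reporter line AREc32 (ARE-Fluc), seeded overnight in OPTI-MEM with 5% FBS; compound pin-transferred, 24 hr at 37 deg C, 5% CO2; luminescent read-out.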
p53 reactivator: restores transcriptional activity of mutant p53; H1299 p53-A138V BP100-luciferase reporter, luminescence, 24 h; Potency, µM (titrated, usually from 92.2 µM), for the others: at the highest dose activity change, positive = activation, actives largely listed as activators; 320,000 compounds, 0.063% hits; AID 504706; note: potency is the fitted concentration of half-maximal effect; % of control where 0% means no effect; nearly all actives have a fitted effect of over 45% in size
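H1299 (p53-null), stable ts p53-A138V + BP100-Luc; 1000 cells/well, Opti-MEM/10% FBS; cpd 4 pt, 1:5; 24 h, 37 deg C, 5% CO2; detection reagent 10 min RT; luminescence.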
Nrf2 block: Nrf2 pathway inhibition; A549 ARE-Fluc reporter, luciferase luminescence, 18-24 h; 360,000 compounds, 2.1% hits; AID 504444; Potency, µM (highest dose often 46 µM), inactives show at the highest dose activity change, negative = inhibition, actives largely listed as inhibitors; note: potency is the fitted concentration of half-maximal effect; % is set by controls: 0 for no effect and ±100 for the full control effect; nearly all actives have a fitted effect of over 60% in size
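In this cell-based qHTS, ARE-driven firefly luciferase in A549 cells reports Nrf2 activity; the luminescent signal after BugLite lysis is the measured value, with a prior CellTiter-Fluor read for cell health.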
FLuc enzyme inh: blocks purified firefly luciferase in Nrf2 counterscreen | AID 720522 | purified firefly luciferase, luminescence inhibition | shares compounds with Nrf2 block | Potency, µM (titrated, usually from 57.5 µM), inactives show at the highest dose activity change, negative = inhibition, actives largely listed as inhibitors | 1,400 compounds, 4% hits; note: potency is the fitted concentration of half-maximal effect; % is set by controls: 0 for no effect and ±100 for the full control effect; nearly all actives have a fitted effect of over 65% in size
Target sequence (P08659 whole entry, looked up): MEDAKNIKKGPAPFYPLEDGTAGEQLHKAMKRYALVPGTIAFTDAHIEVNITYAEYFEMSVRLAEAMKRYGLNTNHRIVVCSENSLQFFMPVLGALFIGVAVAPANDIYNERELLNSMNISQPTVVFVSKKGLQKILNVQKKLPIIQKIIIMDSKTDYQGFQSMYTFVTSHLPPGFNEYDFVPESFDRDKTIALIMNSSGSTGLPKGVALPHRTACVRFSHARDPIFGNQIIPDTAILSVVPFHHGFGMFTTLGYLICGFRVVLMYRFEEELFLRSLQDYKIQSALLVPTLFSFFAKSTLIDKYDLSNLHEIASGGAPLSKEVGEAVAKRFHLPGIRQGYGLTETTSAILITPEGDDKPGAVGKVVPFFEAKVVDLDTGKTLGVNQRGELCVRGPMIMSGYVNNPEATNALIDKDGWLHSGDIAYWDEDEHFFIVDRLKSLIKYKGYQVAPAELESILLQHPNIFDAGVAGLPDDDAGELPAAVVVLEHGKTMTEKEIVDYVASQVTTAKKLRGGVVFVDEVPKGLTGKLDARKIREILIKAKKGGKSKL
A549 tox-2: A549 cytotoxicity, Nrf2 inhibitor counterscreen; Potency, µM (top dose mostly 46.1 µM), for the others: top-dose activity change, negative = cytotoxicity, actives largely listed as inhibitors; shares compounds with Nrf2 block; AID 720523; A549 ARE-Fluc cells, cytotoxicity counterscreen; 1,400 compounds, 2% hits;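 note: potency is the fitted concentration of half-maximal effect; cells exposed to compounds for 18 to 24 hours; % is set by controls: 0 for no effect and ±100 for the full control effect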
Nrf2 ARE inh: reduces Nrf2 ARE reporter signal in A549 cells; 1,400 compounds, 74% hits; shares compounds with Nrf2 block; A549 ARE-firefly luciferase reporter, luminescence; Potency, µM (highest dose often 46.1 µM), for the others: at the highest dose activity change, negative = inhibition, actives largely listed as inhibitors; note: potency is the fitted concentration of half-maximal effect; % is set by controls: 0 for no effect and ±100 for the full control effect; nearly all actives have a fitted effect of over 65% in size
Starred values were filed as active, the others as inactive; ? = inconclusive; . = no result shown; [ ] = another dose, or the depositor's remark. Unless noted, calls come from the whole dose curve; as a rule, active = well fitted curve in the direction sought with a large enough effect; inconclusive = small, poorly fitted or top-dose-only effect, or another doubt; inactive = no such curve, though single readings can be large; an effect the other way counts as inactive or inconclusive.

SMILES	IL-2 act	BRCA1 expr act	A549 tox-1	Nrf2 activator	p53 reactivator	Nrf2 block	FLuc enzyme inh	A549 tox-2	Nrf2 ARE inh
O=C(c1ccc2c(=O)n3c(nc2c1)CCCCC3)N1CCN(c2ccccc2)CC1	-1.8	-12.8%	-4.9%	-0.1%	-3.5%	-2.8%	.	.	.
CSCCC(NC(=O)CCC(=O)OCC(=O)[C@@]1(O)CCC2[C@@H]3CCC4=CC(=O)C=C[C@]4(C)C3[C@@H](O)C[C@@]21C)C(=O)O (some centres undefined)	-3.4	1.5%	1.0%	-0.6%	1.1%	0.206µM*	-0.5%	-6.4%	0.058µM*
COc1cccc2cc(C(=O)N(Cc3cccs3)Cc3cccs3)c(=O)oc12	.	-16.4%	-5.2%	.	.	10.5%	.	.	.
COc1ccc(Nc2nnc(SC(C(=O)Nc3cc(C)ccc3C)c3ccccc3)s2)cc1 (centres undefined)	-2.4	-44.2%	-15.6%	2.2%	-1.7%	8.2µM*	-0.3%	-6.1%	-25.0%
O=C(Nc1nc(-c2ccc(S(=O)(=O)N3CCCCCC3)cc2)cs1)c1ccccc1	-2.6	-61.4%	.	0.1%	-3.3%	2.91µM*	0.3%	7.9%	4.11µM*
Clc1ccc(N2CCN(c3ncnc4c3nc3n4CCCC3)CC2)cc1	.	.	-4.4%	-0.4%	.	4.61µM*	4.0%	-1.6%	1.46µM*
Cc1ccc(C)c(NC(=S)NC(NC(=O)/C=C/c2ccccc2)C(Cl)(Cl)Cl)c1 (centres undefined)	-0.4	-76.4%	-27.4%	-0.3%	-22.3%	8.2µM*	-20.8%	?	0.366µM*
N#Cc1cccc(S(=O)(=O)N2CCN(c3nc(-c4cccs4)nc4ccccc34)CC2)c1	.	0.0%	-1.4%	.	.	2.0%	.	.	.
Cc1ccc(-c2c[n+]3c(n2-c2ccccc2)SCC3)cc1	-2.3	-46.0%	-15.8%	-1.2%	3.4%	2.31µM*	0.0%	-3.8%	10.3µM*
C/C(=N\NC(=O)COc1ccccc1-c1ccccc1)c1ccccn1	-4.0	-37.0%	?	?	?	4.61µM*	0.1%	-7.1%	1.3µM*
COc1ccc(CCN(C)C(=O)Cc2ccc(-c3ccccc3)cc2)cc1OC	-0.7	-45.7%	-0.8%	2.6%	-6.8%	5.8µM*	-0.2%	-2.2%	18.4µM*
COc1ccc(C(=O)NCc2ccncc2)cc1OC	-0.3	-11.8%	-1.5%	0.2%	-2.7%	?	.	.	.
CC1(C)O[C@@H]2C[C@H]3[C@@H]4CCC5=CC(=O)CC[C@]5(C)[C@@]4(F)[C@@H](O)C[C@]3(C)[C@]2(C(=O)CCl)O1	-0.5	-30.6%	-12.1%	0.6%	0.7%	0.0116µM*	3.4%	-10.6%	0.0082µM*
O=C(c1ccco1)n1nc(-c2ccccc2)nc1NCc1ccc(F)cc1	.	9.4%	-3.0%	-1.4%	.	0.6%	.	.	.
CCCCc1nn2c(=O)cc(COC(=O)c3ccc4c(c3)OCO4)nc2s1	.	10.4%	1.2%	-0.5%	.	6.1%	.	.	.
COc1ccc(CCNC(=O)CCc2c(C)nc3c(c(C)nn3-c3ccc(C)cc3)c2C)c(OC)c1	.	6.2%	6.9%	0.2%	.	21.5%	.	.	.
C=CCn1cc(/C=C/c2cc[n+](C)cc2)c2ccccc21	457.4*	-45.2%	?	8.5%	.	2.31µM*	0.9%	-28.8%	1.84µM*
NC(=O)C1CCN(C(=O)c2ccccc2NC(=O)c2nsc3ccccc23)CC1	.	.	18.7%	6.2%	.	.	.	.	.
Nc1nc(SCC(=O)Nc2ccc(Oc3ccccc3)cc2)n[nH]1	0.1	-18.7%	-5.6%	0.2%	2.0%	1.2%	.	.	.
CCc1ccccc1-n1nnc(-c2nsc(NC(=O)c3ccc(C)c(C)c3)n2)c1C	.	.	-4.1%	-1.5%	.	8.2µM*	-14.1%	-21.3%	20.6µM*
COCCNc1cc(N)c([N+](=O)[O-])cc1[N+](=O)[O-]	-1.8	-19.7%	-8.9%	2.6%	-12.5%	1.9%	.	.	.
COc1ccc(COC(=O)c2[nH]c3c(c2C)C(=O)CC(c2ccc(OC)c(OC)c2)C3)cc1 (centres undefined)	.	.	-8.2%	-0.9%	.	6.51µM*	-1.8%	-0.2%	6.51µM*
O=C(CSc1nnc(-c2ccccc2)o1)c1cccc([N+](=O)[O-])c1	.	0.0%	11.9%	0.0%	.	-7.1%	.	.	.
CN(Cc1ccccc1)C(=O)c1ccc(NC(=O)Cc2ccc(NC(=O)C3CCCN(C(=O)CCc4ccccc4)C3)cc2)cc1 (centres undefined)	0.1	-43.1%	-10.9%	1.2%	.	2.59µM*	-10.4%	-10.9%	1.64µM*
COc1ccc(NC(=O)C(C)N2c3cccc4cccc(c34)S2(=O)=O)cc1OC (centres undefined)	-3.3	-69.1%	-27.6%	0.9%	-17.1%	8.2µM*	-0.6%	-7.7%	23.1µM*
SMILES	IL-2 act	BRCA1 expr act	A549 tox-1	Nrf2 activator	p53 reactivator	Nrf2 block	FLuc enzyme inh	A549 tox-2	Nrf2 ARE inh
C[n+]1ccccc1N1CCN(c2ccccc2Cl)CC1	1.0	-21.7%	-2.9%	-1.1%	-5.4%	3.26µM*	2.8%	-11.7%	6.51µM*
COc1ccc(/C=C/C(=O)N2CCC(C(N)=O)CC2)cc1S(=O)(=O)N1CCOCC1	0.1	-13.2%	-0.7%	0.5%	-0.5%	-1.5%	.	.	.
Cc1ccc2c(c1)-c1c(cnn1CC(=O)N1CCN(c3cccc(C(F)(F)F)c3)CC1)CO2	.	12.9%	?	0.0%	.	?	.	.	.
COc1ccc(S(=O)(=O)N2CCN(CCOc3ccc(Br)cc3)CC2)cc1OC	-0.2	-1.1%	-15.6%	4.3%	-10.7%	5.8µM*	-11.1%	?	7.31µM*
Cc1cc(C)c(S(=O)(=O)Nc2cccc3cccnc23)c(C)c1	.	-50.9%	-16.0%	.	.	2.91µM*	-0.1%	-22.8%	16.4µM*
O=C(c1cc(COc2ccc3ncccc3c2)on1)N1CCCCCC1	-4.5	46.7%	-19.3%	2.1%	18.0%	3.66µM*	?	0.2%	6.51µM*
